Legend:
Assay in all cases: yeast three-hybrid, YBZ-1, SC-Leu-His + 0.5 mM 3-AT, 4 days
Conditions in all cases: tags: N-Gal4 AD-HA kept; label: inside an RPR1-promoter hybrid RNA with tandem MS2 sites; ssRNA
PUM1 PUF domain R3-MYH = PUM1 PUF domain R3-MYH (Homo sapiens, UniProt Q14671 828-1176, C935M;R936Y;Q939H)
In short: (§1)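 Sequencing with Illumina followed PCR amplification of the repeat regions from transformants grown four days on SC-Leu (input) or SC-Leu-His + 0.5 mM 3-AT (selection). The transformants were strain YBZ-1 with a LexA–MS2 coat fusion and a HIS3 reporter, carrying Pumilio-1 PUF domain libraries and matching RNA elements. The interaction score is the log change in variant frequency from input to selection, computed in log2 with a pseudocount of 1 for absent variants.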

PUM1 PUF domain R8-VWR = PUM1 PUF domain R8-VWR (Homo sapiens, UniProt Q14671 828-1176, N1122V;Y1123W;Q1126R)
In short: as §1

PUM1 PUF domain R3-VWP = PUM1 PUF domain R3-VWP (Homo sapiens, UniProt Q14671 828-1176, C935V;R936W;Q939P)
In short: as §1

PUM1 PUF domain R2-NRW = PUM1 PUF domain R2-NRW (Homo sapiens, UniProt Q14671 828-1176, Y900R;Q903W)
In short: as §1

PUM1 PUF domain R6-RFA = target: T1, PUM1 PUF domain R6-RFA (Homo sapiens, UniProt Q14671 828-1176, N1043R;Y1044F;Q1047A)
T1 sequence: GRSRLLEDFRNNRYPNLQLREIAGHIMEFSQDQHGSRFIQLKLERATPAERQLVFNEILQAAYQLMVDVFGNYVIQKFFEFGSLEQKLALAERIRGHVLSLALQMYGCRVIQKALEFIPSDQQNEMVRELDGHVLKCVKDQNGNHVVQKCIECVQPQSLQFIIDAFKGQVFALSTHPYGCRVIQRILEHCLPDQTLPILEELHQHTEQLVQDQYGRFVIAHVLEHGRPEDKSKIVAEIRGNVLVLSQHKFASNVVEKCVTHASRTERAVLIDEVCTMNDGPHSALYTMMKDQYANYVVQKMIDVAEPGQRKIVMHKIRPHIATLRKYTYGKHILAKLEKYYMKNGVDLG
In short: as §1

PUM1 PUF domain R4-GQS = PUM1 PUF domain R4-GQS (Homo sapiens, UniProt Q14671 828-1176, N971G;H972Q;Q975S)
In short: as §1

PUM1 PUF domain R5-GLR = PUM1 PUF domain R5-GLR (Homo sapiens, UniProt Q14671 828-1176, C1007G;R1008L;Q1011R)
In short: as §1

PUM1 PUF domain R4-EFD = PUM1 PUF domain R4-EFD (Homo sapiens, UniProt Q14671 828-1176, N971E;H972F;Q975D)
In short: as §1

PUM1 PUF domain R4-DWV = PUM1 PUF domain R4-DWV (Homo sapiens, UniProt Q14671 828-1176, N971D;H972W;Q975V)
In short: as §1

PUM1 PUF domain R8-IFM = PUM1 PUF domain R8-IFM (Homo sapiens, UniProt Q14671 828-1176, N1122I;Y1123F;Q1126M)
In short: as §1

PUM1 PUF domain R8-RHD = PUM1 PUF domain R8-RHD (Homo sapiens, UniProt Q14671 828-1176, N1122R;Y1123H;Q1126D)
In short: as §1

PUM1 PUF domain R3-KSR = PUM1 PUF domain R3-KSR (Homo sapiens, UniProt Q14671 828-1176, C935K;R936S;Q939R)
In short: as §1

PUM1 PUF domain R5-FHC = PUM1 PUF domain R5-FHC (Homo sapiens, UniProt Q14671 828-1176, C1007F;R1008H;Q1011C)
In short: as §1

PUM1 PUF domain R7-KFW = PUM1 PUF domain R7-KFW (Homo sapiens, UniProt Q14671 828-1176, S1079K;N1080F;E1083W)
In short: as §1

PUM1 PUF domain R1-KSV = PUM1 PUF domain R1-KSV (Homo sapiens, UniProt Q14671 828-1176, S863K;R864S;Q867V)
In short: as §1

PUM1 PUF domain R2-AKP = PUM1 PUF domain R2-AKP (Homo sapiens, UniProt Q14671 828-1176, N899A;Y900K;Q903P)
In short: as §1

PUM1 PUF domain R5-KRY = PUM1 PUF domain R5-KRY (Homo sapiens, UniProt Q14671 828-1176, C1007K;Q1011Y)
In short: as §1

PUM1 PUF domain R5-RLT = PUM1 PUF domain R5-RLT (Homo sapiens, UniProt Q14671 828-1176, C1007R;R1008L;Q1011T)
In short: as §1

PUM1 PUF domain R7-GSV = PUM1 PUF domain R7-GSV (Homo sapiens, UniProt Q14671 828-1176, S1079G;N1080S;E1083V)
In short: as §1

PUM1 PUF domain R7-QPG = PUM1 PUF domain R7-QPG (Homo sapiens, UniProt Q14671 828-1176, S1079Q;N1080P;E1083G)
In short: as §1

## GGCUAGAACUAGUGGAUCCCCCGGCGCCCGGCGGCUCGAGCCCGGGUAAGUGUAAAUAGUCUGCAUGCCGCCGGGCGCCAUGCCUGCAGGUCGACUCUAGAAAACAUG
PUM1 PUF domain R3-MYH
  binding signal: 3.93 log2 enrichment (interaction score)
PUM1 PUF domain R8-VWR
  binding signal: 4.37 log2 enrichment (interaction score)
PUM1 PUF domain R3-VWP
  binding signal: 7.08 log2 enrichment (interaction score)
PUM1 PUF domain R2-NRW
  binding signal: 6.69 log2 enrichment (interaction score)
PUM1 PUF domain R6-RFA
  binding signal: 4.04 log2 enrichment (interaction score)
PUM1 PUF domain R4-GQS
  binding signal: 2.47 log2 enrichment (interaction score)
PUM1 PUF domain R5-GLR
  binding signal: 1.61 log2 enrichment (interaction score)
PUM1 PUF domain R4-EFD
  binding signal: 2.17 log2 enrichment (interaction score)

## GGCUAGAACUAGUGGAUCCCCCGGCGCCCGGCGGCUCGAGCCCGGGUAAGUGUAUAUAGUCUGCAUGCCGCCGGGCGCCAUGCCUGCAGGUCGACUCUAGAAAACAUG
PUM1 PUF domain R4-DWV
  binding signal: 6.48 log2 enrichment (interaction score)

## GGCUAGAACUAGUGGAUCCCCCGGCGCCCGGCGGCUCGAGCCCGGGUAAGCGUAAAUAGUCUGCAUGCCGCCGGGCGCCAUGCCUGCAGGUCGACUCUAGAAAACAUG
PUM1 PUF domain R8-IFM
  binding signal: 2.25 log2 enrichment (interaction score)
PUM1 PUF domain R8-VWR
  binding signal: 4.44 log2 enrichment (interaction score)
PUM1 PUF domain R8-RHD
  binding signal: 5.28 log2 enrichment (interaction score)

## GGCUAGAACUAGUGGAUCCCCCGGCGCCCGGCGGCUCGAGCCCGGGUAAGUGUAAUUAGUCUGCAUGCCGCCGGGCGCCAUGCCUGCAGGUCGACUCUAGAAAACAUG
PUM1 PUF domain R3-VWP
  binding signal: 3.12 log2 enrichment (interaction score)
PUM1 PUF domain R3-KSR
  binding signal: 4.1 log2 enrichment (interaction score)

## GGCUAGAACUAGUGGAUCCCCCGGCGCCCGGCGGCUCGAGCCCGGGUAAGUGUGAAUAGUCUGCAUGCCGCCGGGCGCCAUGCCUGCAGGUCGACUCUAGAAAACAUG
PUM1 PUF domain R5-FHC
  binding signal: 3.55 log2 enrichment (interaction score)

## GGCUAGAACUAGUGGAUCCCCCGGCGCCCGGCGGCUCGAGCCCGGGUAAGUGUUAAUAGUCUGCAUGCCGCCGGGCGCCAUGCCUGCAGGUCGACUCUAGAAAACAUG
PUM1 PUF domain R5-FHC
  binding signal: 4.26 log2 enrichment (interaction score)

## GGCUAGAACUAGUGGAUCCCCCGGCGCCCGGCGGCUCGAGCCCGGGUAAGUCUAAAUAGUCUGCAUGCCGCCGGGCGCCAUGCCUGCAGGUCGACUCUAGAAAACAUG
PUM1 PUF domain R7-KFW
  binding signal: 3.75 log2 enrichment (interaction score)

## GGCUAGAACUAGUGGAUCCCCCGGCGCCCGGCGGCUCGAGCCCGGGUAAGUGAAAAUAGUCUGCAUGCCGCCGGGCGCCAUGCCUGCAGGUCGACUCUAGAAAACAUG
PUM1 PUF domain R6-RFA
  binding signal: 1.03 log2 enrichment (interaction score)

## GGCUAGAACUAGUGGAUCCCCCGGCGCCCGGCGGCUCGAGCCCGGGUAAGUGUAAAUUGUCUGCAUGCCGCCGGGCGCCAUGCCUGCAGGUCGACUCUAGAAAACAUG
PUM1 PUF domain R1-KSV
  binding signal: 2.75 log2 enrichment (interaction score)

## GGCUAGAACUAGUGGAUCCCCCGGCGCCCGGCGGCUCGAGCCCGGGUAAGUGUAAAUGGUCUGCAUGCCGCCGGGCGCCAUGCCUGCAGGUCGACUCUAGAAAACAUG
PUM1 PUF domain R1-KSV
  binding signal: 1.55 log2 enrichment (interaction score)

## GGCUAGAACUAGUGGAUCCCCCGGCGCCCGGCGGCUCGAGCCCGGGUAAGUGUAAAGAGUCUGCAUGCCGCCGGGCGCCAUGCCUGCAGGUCGACUCUAGAAAACAUG
PUM1 PUF domain R2-AKP
  binding signal: 3.58 log2 enrichment (interaction score)

## GGCUAGAACUAGUGGAUCCCCCGGCGCCCGGCGGCUCGAGCCCGGGUAAGUGUCAAUAGUCUGCAUGCCGCCGGGCGCCAUGCCUGCAGGUCGACUCUAGAAAACAUG
PUM1 PUF domain R5-KRY
  binding signal: 4.04 log2 enrichment (interaction score)
PUM1 PUF domain R5-GLR
  binding signal: 2.62 log2 enrichment (interaction score)
PUM1 PUF domain R5-RLT
  binding signal: 2.62 log2 enrichment (interaction score)

## GGCUAGAACUAGUGGAUCCCCCGGCGCCCGGCGGCUCGAGCCCGGGUAAGUGUAAGUAGUCUGCAUGCCGCCGGGCGCCAUGCCUGCAGGUCGACUCUAGAAAACAUG
PUM1 PUF domain R3-KSR
  binding signal: 1.19 log2 enrichment (interaction score)

## GGCUAGAACUAGUGGAUCCCCCGGCGCCCGGCGGCUCGAGCCCGGGUAAGUGUACAUAGUCUGCAUGCCGCCGGGCGCCAUGCCUGCAGGUCGACUCUAGAAAACAUG
PUM1 PUF domain R4-EFD
  binding signal: 2.47 log2 enrichment (interaction score)

## GGCUAGAACUAGUGGAUCCCCCGGCGCCCGGCGGCUCGAGCCCGGGUAAGUUUAAAUAGUCUGCAUGCCGCCGGGCGCCAUGCCUGCAGGUCGACUCUAGAAAACAUG
PUM1 PUF domain R7-GSV
  binding signal: 2.83 log2 enrichment (interaction score)
PUM1 PUF domain R7-QPG
  binding signal: 4.67 log2 enrichment (interaction score)

Reference: publication PMC8384837, “Expanding the binding specificity for RNA recognition by a PUF domain”
